# Compounds with a hit are over-represented: about 10% of the library has one in this group of screens.
# 3T3 cytotox: cytotoxic compounds in NIH 3T3 cells; Potency, µM (series often up to 96.7 µM), most hits filed as inhibitors; AID 1345082; NIH 3T3 viability, CellTiter-Glo ATP luminescence, 48-72 h; 94,000 compounds, 4.3% hits; further: nearly all actives have a fitted effect of over 55% in size
#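 First NIH 3T3 cells are plated at 400 cells/well; next compound is pinned in; then plates incubate 48 or 72 hr at 37 °C; finally CellTiter-Glo is added and luminescence read after 10 min.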
# FLuc inh: Photinus pyralis luciferase inhibition; 76,000 compounds, 2.5% hits; purified P. pyralis luciferase, luminescence, biochemical; Potency, µM (top dose mostly 115 µM), actives largely listed as inhibitors; P08659; further: nearly all actives have a fitted effect of over 65% in size
# Target sequence (P08659 whole entry, looked up): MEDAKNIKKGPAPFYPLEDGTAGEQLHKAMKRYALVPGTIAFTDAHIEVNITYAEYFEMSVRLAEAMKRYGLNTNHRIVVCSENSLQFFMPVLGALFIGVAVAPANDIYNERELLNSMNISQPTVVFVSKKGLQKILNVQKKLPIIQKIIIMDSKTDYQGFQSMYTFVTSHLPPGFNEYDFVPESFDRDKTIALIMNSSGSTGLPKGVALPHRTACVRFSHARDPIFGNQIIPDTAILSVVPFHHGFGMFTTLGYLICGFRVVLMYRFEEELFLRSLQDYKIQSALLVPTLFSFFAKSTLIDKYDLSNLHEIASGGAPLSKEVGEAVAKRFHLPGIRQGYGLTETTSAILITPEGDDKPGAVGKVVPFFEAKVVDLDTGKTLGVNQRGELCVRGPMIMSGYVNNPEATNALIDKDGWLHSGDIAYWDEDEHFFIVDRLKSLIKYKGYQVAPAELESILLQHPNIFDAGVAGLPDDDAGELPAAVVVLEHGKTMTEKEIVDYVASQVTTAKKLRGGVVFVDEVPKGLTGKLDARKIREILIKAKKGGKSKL
#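 Purified P. pyralis luciferase (10nM final) in 50mM Tris acetate pH 7.5, 10mM Mg acetate, 0.01% Tween-20, 0.05% BSA with 10uM D-luciferin and 10uM ATP. Compounds titrated qHTS. Luminescence imaged on CCD.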
# HEK cytotox: kills HEK 293 cells; HEK 293 viability, ATP luminescence (CellTiter-Glo), 48-72 h; Potency, µM (doses to about 115 µM), hits mostly inhibitors; 94,000 compounds, 6.6% hits; AID 1345083; further: nearly all actives have a fitted effect of over 60% in size
#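 Cells seeded first (HEK 293, 250 cells/well), then compound added by pintool. Incubation ran 48 or 72 hr at 37 degree Celsius. CellTiter-Glo was added and luminescence imaged after 10 min at room temperature.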
# GPT2 inh: inhibitors of human GPT2 alanine aminotransferase; Q8TD30; Recombinant GPT2, coupled pyruvate oxidase/HRP Amplex Red fluorescence; Potency, µM (series often up to 57.7 µM), most hits filed as inhibitors; 100,000 compounds, 0.25% hits; further: nearly all actives have a fitted effect of over 60% in size
#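 Fluorescence read-out: pyruvate from GPT2 turnover coupled to pyruvate oxidase, HRP and Amplex Red (0.2mM ThPP, 0.2U/mL PO and HRP, 50uM Amplex final). Substrates 250uM a-KG, 2mM L-alanine; enzyme 10ng/uL; 30 min RT.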
# hNpr1 antagonist: antagonists of human natriuretic peptide receptor Npr1; Potency, µM (doses to about 46.3 µM), actives largely listed as inhibitors; AID 1347048; P16066; 76,000 compounds, 1.6% hits; HEK293 hNpr1 GloSensor cGMP, ANP-stimulated luminescence; calls by dose curve; further: nearly all actives have a fitted effect of over 60% in size
#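 HEK293 cells stably expressing human Npr1 and cGMP GloSensor pGS-40F, loaded 2 h with 2% GloSensor reagent, given compound 30 min at room temperature. Luminescence read before and 20 min after 0.1 nM hNppA.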
# A number is an active result; n = inactive; u = inconclusive; x = no result shown; [ ] = another dose, or the depositor's remark. Unless noted, the call rests on the fitted dose curve; in most records, active means well fitted curve in the direction sought with a large enough effect; inconclusive means small, poorly fitted or top-dose-only effect, or another doubt; inactive means no such curve, though single readings can be large; an effect the other way counts as inactive or inconclusive.
SMILES,3T3 cytotox,FLuc inh,HEK cytotox,GPT2 inh,hNpr1 antagonist
Cc1ccc(NC(=O)Cn2c(-c3cccc(Cl)c3)nc(C)c(CCO)c2=O)cc1,40µM,n,25µM,n,n
CCC(C)C(=O)N1CCc2[nH]nc(C(=O)NCCCc3ccccc3)c2C1 (configuration not stated),u,n,11µM,n,n
O=C1COc2ccc(-c3ccncc3)nc2CN1Cc1ccccc1F,89µM,n,u,n,n
CC1Oc2ccc(NC(=O)c3ccc4c(c3)OCO4)cc2CN(Cc2ccccc2)C1=O (configuration not stated),u,n,20µM,n,u
Cc1cccc(C(=O)Nc2cccc(-c3ccc(N4CCN(C)CC4)nn3)c2)c1,40µM,32µM,u,u,n
COc1ccc(-c2nc(N3CCOC[C@H]3C)cc3c2CN(C(C)C)C3=O)cc1,79.4µM,n,112µM,n,n
CN(C)C[C@@H]1CN(C2CCOCC2)C[C@H]1NC(=O)c1ccnn1C,n,n,n,n,n
Cn1ncc2c(C(=O)Nc3cccc(Cl)c3)cc(-c3ccc(Cl)nc3)nc21,u,x,u,n,x
Clc1ccc(-c2ccc(CN3CC[C@H]4CC[C@@H](C3)N4)o2)cc1,28µM,u,28µM,n,n
COc1ccccc1-c1ccc(C(=O)N2CCC(C(=O)NCCCc3ccccc3)CC2)cc1,u,x,79µM,n,x
COc1cccc2c1OCCCN(c1cc(C3CC(O)C3)nc(N)n1)C2 (configuration not stated),12.6µM,n,u,n[11.5 µM],n
O=C(Nc1cnc(-c2cccc(Cl)c2)nc1)C1CCCO1 (configuration not stated),n,2.8µM,u,n,u
O=C(NCc1cccs1)c1ccc2nnc(-c3cccc(C(F)(F)F)c3)n2c1,u,x,u,n,x
O=C(c1ccc2cc[nH]c2c1)N1CCCN(c2cc(-c3ccc(F)cc3)[nH]n2)CC1,u,n,40µM,u,u
CCN1c2cc(C(=O)Nc3ccc(C(C)C)cc3)ccc2C(=O)N2CCCCC21 (configuration not stated),u,u,18µM,n,n
Fc1ccc(Nc2cnc3ccc(N4CCOCC4)nn23)cc1F,u,n,u,n,n
Cc1c(-c2ccc(F)cc2)[nH]c2ccc(CNC(=O)[C@@H]3CCCO3)cc12,u,35µM,50µM,n,n
CCS(=O)(=O)N1CCC(c2noc(COc3ccc(F)cc3)n2)C1 (configuration not stated),n,n,u,n,n
O=C(NCc1ccccn1)C1CCN(C(=O)c2ncn3c2COC(c2ccc(F)cc2)C3)CC1 (configuration not stated),n,35.5µM,n,n,n
Cc1ccccc1C(=O)N1CCC(N2C(=O)c3c(c(C)nn3-c3ccccc3)C2C)C1 (configuration not stated),u,x,45µM,x,x
O=C1NC(=NC2CCCCC2)C2(CCCN(CC3CC3)C2)N1c1cccnc1 (configuration not stated),u,x,n,n,x
Cc1nonc1OCCn1cc(C2CCCNC2)nn1 (configuration not stated),n,n,n,u,n
COCCNC(=O)[C@@H]1Cc2cn(Cc3ccccn3)c3cccc(c23)[C@H](CC(C)C)N1,u,n,28.2µM,u,n
COC(=O)c1ccc2nc(C[C@@H]3C[C@@H](C(C)C)[C@H](CNC(=O)CCC(=O)O)C=C3C)[nH]c2c1,n,n,n,n,n
CC(C)c1noc(CC2CCN(C(=O)Cc3ccc(F)cc3)CC2)n1,n,n,n,n,n
SMILES,3T3 cytotox,FLuc inh,HEK cytotox,GPT2 inh,hNpr1 antagonist
Cc1ccc(C2Cn3nnc(C(=O)N4CCC(C(=O)NC5CCCCCCC5)CC4)c3CO2)cc1 (configuration not stated),n,u,u,n,n
O=C(NC1CCCN(c2cc(-c3ccc(F)cc3)[nH]n2)C1)c1cccnc1 (configuration not stated),n,u,u,u,n
Cc1noc2c(-c3cccnc3N3CCOCC3)cc(-c3ccccc3)nc12,u,n,u,n,n
CCNC(=O)N1CC(N2C(=O)c3c(c(C)nn3-c3ccccc3)C2C2CC2)C1 (configuration not stated),n,x,u,x,x
COc1ccccc1CN1CCc2ncc(C(=O)Nc3ccccc3)n2CC1,u,n,u,n,n
COC(=O)[C@@H]1Cc2c([nH]c3ccccc23)[C@H]2C[C@H](NC[C@H]3CCCO3)C[C@@H](c3ccccc3F)N21,35µM,n,u,n,n
O=C(CN1C(=O)COc2ccc(C(=O)COc3ccccc3F)cc21)NC1CCCCC1,n,n,n,n,n
CCc1nc2c(c(-c3ccc(OC)cc3)n1)CN(C(=O)c1ccc3c(c1)OCO3)CC2,40µM,x,n,n,x
CCNC(=O)Nc1ccc2c(c1)CN(Cc1cccc(OC)c1)C(=O)C(CC)O2 (configuration not stated),n,n,u,n,n
C1=C(c2nc(-c3cncnc3)cc3c2ccn3Cc2cccnc2)CCOC1,u,n,n,n,n
COc1ccc(CN2CCNc3cnc(Oc4ccccc4)cc3C2)cc1O,u,n,63.1µM,n,n
O=C(c1ccc2nc(-c3ccc(F)cc3)cn2c1)N1C[C@@H]2CCCN[C@@H]2C1,u,u,n,n,n
CCOC(=O)c1ccc(NC(=O)Cn2c(N3CCc4ccccc4C3)nc(C)cc2=O)cc1,32µM,n,32µM,n,n
COCCN1C(=O)CCc2cc(NC(=O)c3ccc(C)c(C)c3)ccc21,u,u,u,n,n
Cc1ccsc1C(=O)NC1CCCN(c2cc(-c3ccccc3)[nH]n2)C1 (configuration not stated),u,u,u,n,n
Cc1cccc(-n2nc(C)c(CCC(=O)N(C)C(C)C)c2Oc2ccc(F)cc2F)c1,39.8µM,n,u,n,u
Cc1ccc([S+](=O)([O-])NC2CCN(Cc3cccc(-c4cccs4)c3)CC2)cc1,11.2µM,x,u,n,x
O=C(NC1CCc2ccccc21)C1CCN(C(=O)c2ncn3c2COC(c2ccccc2)C3)CC1 (configuration not stated),n,39.8µM,n,n,n
O=C(NC1CCN(c2nccc(Nc3ccccc3Cl)n2)CC1)c1ccc(C(F)(F)F)cc1,31.6µM,x,39.8µM,n,x
CN1CCN(Cc2cn3c(=O)n(C)cc(-c4ccccc4F)c3n2)CC1,n,n,u,n,n
CCCn1nccc1C(=O)N1CCCC(c2[nH]ncc2Cc2ccccc2)C1 (configuration not stated),u,n,50.1µM,u,n
CC1=C[C@@H](CNC(=O)CCC(=O)O)[C@H](C(C)C)C[C@H]1Cc1nc2ccc(Cl)cc2[nH]1,n,n,n,n,n
Cc1ccc2c(n1)N(C)[C@H](CO)CCN(Cc1ccccc1Cl)C2,u,n,u,n,n
OC[C@H]1CCN(Cc2ccc(-c3cccc(Cl)c3Cl)o2)C[C@@H]1O,n,u,u,n,10µM
Cn1nccc1CN1CCC2(CC1)CC(=O)N(c1ccccc1)c1ccccc1O2,n,n,u,n,n
Cc1noc(C)c1-c1cc2c(cc(C)n2C)c(-c2cccc([S+](C)(=O)[O-])c2)n1,14µM,n,u,n,n
O=C(C1CCCC1)N1CCCN(c2nc3ncccc3o2)CC1,n,n,u,n,n
O=C1CCCCC(C(=O)NCCCn2cccn2)N1 (configuration not stated),n,n,n,n,n

# Screening results from PubChem.
